Most compounds without a hit are left out; they make up all but 3.8% or so of the library.
HSF1 activator = increases HSF-1 driven luciferase reporter signal. actives 1.7% (n = 300,000). NIH3T3-HGL HSF-1 luciferase reporter, MG132, 8 h; 100% = twice DMSO control signal. activation, % at 9 µM;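 active means mean replicate activation of at least 50% with a set share of replicates each reaching 50%; inconclusive means only one of those two conditions met; inactive means mean below 50% and too few replicates reaching it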;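 further: 0% = median of the neutral control wells and 100% = twice that signal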
Wnt bcat act = activates Wnt/beta-catenin signaling in a reporter cell assay; activator, plate reader; activation, % at 9.35 µM; actives 1.2% (n = 300,000); AID 743398; in the data active means activation above about 30%, passing the limit was not always enough; inconclusive means no clear call, values can overlap the other calls;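 further: 0% = neutral control wells and 100% = positive control wells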
HSF1 inh = HSF1 inhibition | NIH3T3-HGL HSE-luciferase, MG132-induced, luminescence 8 h; stronger effect = lower value | activity change, negative = inhibition, % at 7.5 µM (by protocol) | actives 0.77% (n = 300,000);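 active means more than half of replicate wells show activity change below -50%, luminescence cut by over half; inconclusive means some wells, but at most half, below -50%; inactive means no replicate well below -50%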;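 further: luciferase reports HSF-1 transcriptional activity via heat shock element; 0% = median of DMSO wells and -100% = zero luminescence signal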
esBAF inh = blocks esBAF chromatin remodeling in mouse ES cells. actives 2% (n = 350,000). AID 602393. reporter increase, % at 12.5 µM. Bmi1-luciferase knock-in reporter, 24 h; 100% = twice the neutral-well signal; in the data active means activation above about 40%; inconclusive means no clear call, values can overlap the other calls;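 further: 0% = median of the plate's neutral control wells and 100% = double that signal; a rise in the Bmi1 reporter signal indicates esBAF inhibition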
MITF act = increases MITF-driven TRPM1 promoter luciferase signal; SK-MEL-5 TRPM1-promoter luciferase, 24 h; % of positive control, neutral wells = 0; activation, % at 12.5 µM; actives 0.75% (n = 300,000); AID 588334;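 active means mean activation of at least 80% with every replicate also reaching 80%; inconclusive means mean reaches 80% but some replicate falls short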;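 further: 0% = neutral control wells and 100% = parthenolide positive control wells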
* hit, by the source's call.

`CCN(CC)S(=O)(=O)c1cccc(C(=O)Nc2ccc(Cl)cn2)c1` gave HSF1 activator 3, Wnt bcat act 4, HSF1 inh 8 and esBAF inh 31.
Cn1c2ccccc2c2cc(/C=N/NC(=O)c3ccc(O)cc3O)ccc21 was read as HSF1 activator 13, HSF1 inh 5 and MITF act 5.
For CC1CC1C(=O)Nc1nc2ccc(S(C)(=O)=O)cc2s1 (stereo not given) the results were HSF1 activator 9, Wnt bcat act 2, HSF1 inh 10, esBAF inh 10 and MITF act 18.
COc1ccc(C#Cc2ccc3c(c2)O[C@@H](CN(C)C(=O)c2ccccn2)[C@@H](C)CN([C@@H](C)CO)S3(=O)=O)cc1 was read as esBAF inh 13.
C[C@@H]1CCCCO[C@@H](CN(C)Cc2ccc(C(=O)O)cc2)[C@H](C)CN([C@@H](C)CO)C(=O)c2cc(NS(=O)(=O)c3ccc(Cl)cc3)ccc2O1 was read as esBAF inh 4.
`CCOc1ccc(CC(=O)N2CCC3(CC2)NCCc2[nH]cnc23)cc1` gave HSF1 activator -71, Wnt bcat act -1, HSF1 inh -62*, esBAF inh -4 and MITF act 5.
`Nc1cccc(Oc2ccc3c(c2)C(=O)N(CC2CCCO2)C3=O)c1` (stereo not given) gave Wnt bcat act 15, esBAF inh 50* and MITF act 65.
Cc1ccnc(NCc2cc(C)ccc2O)c1 was read as HSF1 activator 28, Wnt bcat act -1, HSF1 inh 14 and esBAF inh 56*.
For Cc1ccc(N2C(=O)NC(NS(=O)(=O)c3ccccc3)(C(F)(F)F)C2=O)cc1 (stereo not given) the results were HSF1 activator -82, Wnt bcat act -1, HSF1 inh -79*, esBAF inh 2 and MITF act 0.
Screening CCOC(=O)CN1C(=O)S/C(=C/c2cc(C)n(-c3ccccn3)c2C)C1=O returned HSF1 activator 47, HSF1 inh 28, esBAF inh 45* and MITF act 53.
For Cc1cc(C)c2c(N)c(C(=O)Nc3ccccc3F)sc2n1 the results were HSF1 activator 26, Wnt bcat act 20, HSF1 inh 11, esBAF inh 50* and MITF act 40.
For Cc1ccc(S(=O)(=O)N[C@@H]2C=C[C@@H](CC(=O)NCCc3ccncc3)O[C@@H]2CO)cc1 the results were esBAF inh -2.
COc1ccccc1-c1nc(-c2ccc(Br)cc2)no1 was read as HSF1 activator 55*, HSF1 inh 39, esBAF inh 54* and MITF act 76.
`Cc1ccc(/C=N/c2sc(Cc3ccccc3)c(C)c2C(N)=O)o1` gave HSF1 activator -24, Wnt bcat act -2, HSF1 inh -8, esBAF inh 11 and MITF act 8.
COCC(=O)N1C[C@@H]2[C@H](c3ccccc31)[C@@H](CO)N2C(=O)Nc1ccccc1F was read as esBAF inh -3.
O=C(Oc1ccc2ccc(O)cc2c1)c1ccccc1Cl was read as HSF1 activator 11, Wnt bcat act 11, HSF1 inh 22 and esBAF inh 63*.
COc1ccc(C(=O)/C=C2/C(=O)Nc3ccccc32)cc1 was read as HSF1 activator -14, Wnt bcat act 7, HSF1 inh -2, esBAF inh -15 and MITF act 2.
`O=C(C[C@@H]1CC[C@H](NC(=O)CCN2CCCCC2)[C@H](CO)O1)Nc1ccc(-c2ccccc2)cc1` gave esBAF inh 1.
For CC(C)NC(=O)N[C@@H]1C=C[C@H](CC(=O)NC2Cc3ccccc3C2)O[C@H]1CO the results were esBAF inh -9.
Screening O=C(O)c1cccc2c1-c1ccccc1/C2=N\Nc1ccccc1 returned HSF1 activator -23, Wnt bcat act 25, HSF1 inh -6, esBAF inh 63* and MITF act 62.
Screening CC1CCN(c2ccc(C(=O)NCc3cccs3)cn2)CC1 returned HSF1 activator 52*, HSF1 inh 39, esBAF inh 59* and MITF act 77.
C[C@H](CO)N1C[C@H](C)[C@H](CN(C)C(=O)C2CCOCC2)Oc2ncc(-c3cccnc3)cc2C1=O was read as esBAF inh -5.
CN(C)/N=C/C=C1\CCC/C(=C\c2ccc(F)c(F)c2)C1=O was read as HSF1 activator 116*, Wnt bcat act 0, HSF1 inh 69 and MITF act 1.
For CC(=O)N(C)C[C@H]1Oc2ncc(-c3cccnc3)cc2C(=O)N([C@H](C)CO)C[C@@H]1C the results were esBAF inh 0.
Cc1ccc(C2=Nc3ccccc3NC(C)(c3ccc(C)o3)C2)o1 (stereo not given) was read as HSF1 activator 53*, HSF1 inh 40, esBAF inh 13 and MITF act 16.
CN(C)Cc1c(O)ccc2c(=O)c(-c3ccc(Cl)cc3)coc12 was read as HSF1 activator 19, Wnt bcat act -2, HSF1 inh 13, esBAF inh 64* and MITF act 22.
For COc1ccc(Cc2nc(-c3ccccn3)no2)cc1 the results were HSF1 activator 21, Wnt bcat act 30, HSF1 inh 3 and MITF act 29.
For O=C(CNC(=O)c1ccc2ccccc2c1)NC1CCCCC1 the results were Wnt bcat act 13, esBAF inh 21 and MITF act 11.
Cc1ccccc1Nc1nc(N)nc(CSc2nnnn2C)n1 was read as HSF1 activator 17, Wnt bcat act 0, HSF1 inh 8, esBAF inh 56* and MITF act 46.
`O=C(Nc1cccc2ccccc12)c1ccc(F)cc1` gave HSF1 activator 14, Wnt bcat act 7, HSF1 inh 14, esBAF inh 35 and MITF act 19.
For O=C(CN1C(=O)NC2(CCCCCC2)C1=O)c1ccc(Cl)cc1 the results were Wnt bcat act 15, esBAF inh 52* and MITF act 56.
For CC(=O)Nc1ccc(N=Nc2c(C)[nH]n(C(N)=S)c2=O)cc1 the results were HSF1 activator 33, Wnt bcat act 13, HSF1 inh 9, esBAF inh 49* and MITF act 6.
`CCN(CC)c1ccc(/C=N/NC(=O)Cc2cccs2)cc1` gave HSF1 activator 0, Wnt bcat act 1, HSF1 inh -9 and MITF act 4.
Screening COc1ccc(NC(=O)N(C)C[C@@H]2Oc3ccc(NC(=O)C4CCCCC4)cc3CC(=O)N([C@H](C)CO)C[C@@H]2C)cc1 returned esBAF inh 2.
For C[C@H](CO)N1C[C@H](C)[C@@H](CN(C)Cc2ccc(-c3ccccc3)cc2)Oc2ncc(C#CCN(C)C)cc2C1=O the results were esBAF inh -3.
`COc1ccc(/C(C)=N/Nc2cccc(C(=O)O)c2)cc1OC` gave HSF1 activator 19, Wnt bcat act 5, HSF1 inh -5, esBAF inh 53* and MITF act 8.
CC(C)(C)C(=O)CSc1nnc(Nc2ccccc2)s1 was read as HSF1 activator 14, Wnt bcat act 27, HSF1 inh 3, esBAF inh 74* and MITF act 68.
